In assay [1] the target is T1, Aspartate--tRNA(Asp/Asn) ligase (Mycobacterium tuberculosis (strain ATCC 25618 / H37Rv)) (UniProt P9WFW3). Note: in the data most compounds retested in dose-response had high values.
T1 sequence (whole entry): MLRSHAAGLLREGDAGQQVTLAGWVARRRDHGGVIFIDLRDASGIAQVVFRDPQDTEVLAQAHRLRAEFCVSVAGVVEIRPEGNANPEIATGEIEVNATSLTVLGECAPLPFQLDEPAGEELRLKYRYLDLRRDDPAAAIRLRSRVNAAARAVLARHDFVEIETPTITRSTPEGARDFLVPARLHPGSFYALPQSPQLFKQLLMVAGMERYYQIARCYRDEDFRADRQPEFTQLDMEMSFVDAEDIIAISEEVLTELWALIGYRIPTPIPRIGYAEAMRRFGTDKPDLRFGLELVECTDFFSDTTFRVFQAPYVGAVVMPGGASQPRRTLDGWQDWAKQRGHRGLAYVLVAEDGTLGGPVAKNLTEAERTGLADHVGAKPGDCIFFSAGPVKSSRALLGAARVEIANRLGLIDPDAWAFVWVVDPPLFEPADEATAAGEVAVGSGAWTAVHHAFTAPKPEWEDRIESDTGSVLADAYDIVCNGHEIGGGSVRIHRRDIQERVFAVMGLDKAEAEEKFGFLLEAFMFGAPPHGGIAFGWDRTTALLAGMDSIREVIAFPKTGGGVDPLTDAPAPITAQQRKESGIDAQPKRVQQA
Put plainly: Assay for Asp RNA synthetase-1 from Mycobacterium tuberculosis. Format: functional. More on the design: scale not given: direction of the effect not stated beside the values. The following applies: 30 µM.

In assay [2] the target is Shiga toxin 2 (Escherichia coli O157:H7) (UniProt P09385+P09386). Briefly: E. coli 0.157:H7 Shiga Toxin SOP - stx2 screening assay. Format: functional. More on the design: scale not given: direction of the effect not stated beside the values. The following applies: 30 µM.

Turning to `CC1CCN(CCNC(=O)c2cncnc2C(C)C)CC1`, the values for the Percent Effect in assay [1] and in assay [2] were -2.54% and -18.7%, respectively.

As to `O=C(NC1CC1)N1CCc2ncnc(-c3ccncc3)c2CC1`, the Percent Effect in assay [1] is 5.15%; in assay [2] it was -28.2%.

In the case of `CN1CC(c2ccccc2)CC12CCN(C(=O)c1ccc(F)cc1)CC2` (stereo not given), the Percent Effect in assay [1] was -1.84%; in assay [2], 11.8%.

Consider `COc1ccc(CN(C)[C@@H]2CN(C(=O)c3cccs3)C[C@H]2O)cc1`, for which the Percent Effect is -4.54% in assay [1] and 12% in assay [2].

For the compound `COCC(=O)N1Cc2cnc(Cc3ccc(OC)cc3)nc2C1`, the Percent Effect is 2.73% in assay [1] and -8.2% in assay [2].

For the compound `O=C(NC1(c2cccc(F)c2)CCOCC1)c1cc[nH]n1`, the values for the Percent Effect in assay [1] and in assay [2] were 3.45% and -26.7%, respectively.

With `N#Cc1cc(NC(=O)C2CC=CC2)ccc1N1CCC(O)CC1`, the Percent Effect in assay [1] is -1.55%; in assay [2], -9.47%.

Consider `CC(C(=O)N1CCN(c2ccccc2Cl)CC1)n1cncn1` (stereo not given), for which the Percent Effect in assay [1] was -1.38%; in assay [2], -19.8%.

Take `C[C@H]1C[C@H]2CN(C(=O)c3ccncn3)CC[C@H]2O1`: the Percent Effect is -0.436% in assay [1] and -34.2% in assay [2].

Take `CC(=O)N1CCC2(CCCN(C(=O)c3ccccc3)C2)C1` (stereo not given): the figures for the Percent Effect in assay [1] and in assay [2] were -1.28% and -1.81%, respectively.

In the case of `CN(C)C(=O)CCCNC(=O)C(c1cccc(F)c1)N(C)C` (stereo not given), the Percent Effect is -1.57% in assay [1] and -24.8% in assay [2].

With `O=C(Cn1c(=O)nc2n1C(=O)N(c1ccccc1)C2)Nc1ccccc1`, the figures for the Percent Effect in assay [1] and in assay [2] were -4% and 16.3%, respectively.

Take `Cn1cnnc1C1CCCN(C(=O)c2ccc3c(c2)OCCCO3)C1` (stereo not given): the Percent Effect in assay [1] turned out to be 0%; in assay [2], 1.29%.

Take `CC(=O)N1CCC(c2ccnc(Nc3cnccn3)n2)C1` (stereo not given): the results for the Percent Effect in assay [1] and in assay [2] were 1.13% and -14.2%, respectively.

`CSCCCN1CC[C@@H](NC(=O)c2cnccn2)[C@H](O)C1`: the Percent Effect in assay [1] was -0.39%; in assay [2], 2.82%.

Regarding `O=C(N1CCCC1)N1Cc2nccn2CC(CN2CCCC2)C1` (stereo not given), the Percent Effect in assay [1] was -5.76%; in assay [2] it was 1.77%.

Consider `O=C(NCc1cccs1)[C@H]1CC[C@@H]2[C@@H](CCN2c2ncccn2)O1`, for which the figures for the Percent Effect in assay [1] and in assay [2] were 3.22% and -3.66%, respectively.

As to `CCNC(=O)c1ccoc1CN1c2ccccc2CC1C` (stereo not given), the Percent Effect in assay [1] was 2.94%; in assay [2], -19.2%.

In the case of `COc1cccc2c1OCC(C(=O)N(C)CCCc1cnn(C)c1)C2` (stereo not given), the Percent Effect is 9.43% in assay [1] and -7.98% in assay [2].

In the case of `COc1ccc(OCCCN2CCOC(Cn3cccn3)C2)cc1` (stereo not given), the values for the Percent Effect in assay [1] and in assay [2] were -0.393% and 5.03%, respectively.

`Cc1nc(C2CCCCN2C(=O)c2ccccc2)ncc1C(=O)N(C)C` (stereo not given): the Percent Effect in assay [1] was -6.63%; in assay [2] it was -5.42%.

On to `CC(C)(C)c1n[nH]c(C2CN(C(=O)c3csnn3)CCO2)n1` (stereo not given), for which the Percent Effect was -2.01% in assay [1] and 5.88% in assay [2].

On to `CC(C)c1nnc2n1CCN(CC(=O)Nc1nncs1)C2`, for which the Percent Effect in assay [1] is -2.1%; in assay [2] it was 10%.

With `CS(=O)(=O)N1CCC2(CN(C(=O)c3cccnc3)C2)C1`, the results for the Percent Effect in assay [1] and in assay [2] were -2.07% and -24.7%, respectively.

In the case of `COCC(=O)N1CCC2(CCN(Cc3ccccn3)CC2)CC1`, the Percent Effect in assay [1] was 6.21%; in assay [2], -8.31%.

Regarding `CC(=O)Nc1cccc(OCCNC(=O)N(C)Cc2ccco2)c1`, the Percent Effect in assay [1] was -1.02%; in assay [2], -16.7%.

Regarding `O=C(NCCC(=O)N1CCCCCC1)c1c(O)cc(F)cc1F`, the Percent Effect in assay [1] is -0.98%; in assay [2], -11.1%.

Consider `CN(Cc1nnc(-c2ccco2)o1)C1CCCN(c2cccnn2)C1` (stereo not given), for which the values for the Percent Effect in assay [1] and in assay [2] were 0.611% and -78.7%, respectively.

On to `Cc1cc(F)ccc1CN1CCCC2(C1)OCCO2`, for which the Percent Effect in assay [1] is -5.59%; in assay [2], 10.5%.

Regarding `CC(C)NC(=O)N1CCc2nc(C(=O)NCc3ccccc3)sc2CC1`, the Percent Effect in assay [1] amounted to 0.168%; in assay [2] it was 4.49%.

With `Cc1cccnc1CNc1cc(N2CCCC2CO)ncn1` (stereo not given), the Percent Effect was -4.52% in assay [1] and -6.27% in assay [2].

In the case of `CC(C)(N)C(=O)N1CCCC1c1cncc(Oc2ccc(F)cc2)n1` (stereo not given), the Percent Effect is -3.75% in assay [1] and -12.5% in assay [2].

As to `CC(C)(C)n1cc(C(=O)N2CCN(Cc3ccsc3)CC2)cn1`, the Percent Effect in assay [1] is -3.48%; in assay [2] it was 30.7%.

As for `CN(Cc1cscn1)C1CCCN(Cc2noc(C3CC3)n2)C1` (stereo not given), the values for the Percent Effect in assay [1] and in assay [2] were -2.67% and 0.508%, respectively.

Turning to `CCCN1CCN(C(=O)c2scnc2C)CC1`, the results for the Percent Effect in assay [1] and in assay [2] were -0.389% and 5.75%, respectively.

As to `Cc1cccc(-c2nc(CN3CCc4c(ncn4C)C3)no2)c1`, the Percent Effect in assay [1] was 1.91%; in assay [2] it was 4.04%.

For the compound `Cc1nn(C)c(Cl)c1C1CCCN1CCc1ccccn1` (stereo not given), the Percent Effect in assay [1] was 1.79%; in assay [2], -0.4%.

Turning to `O=C(CN1CCCCC1Cn1cncn1)NC1CCN(C2CC2)CC1` (stereo not given), the Percent Effect was -0.234% in assay [1] and -4.41% in assay [2].

Regarding `CN1CCN(c2cc(CNC(=O)c3ccc(=O)[nH]n3)ccn2)CC1`, the Percent Effect was -0.544% in assay [1] and -57.8% in assay [2].

Turning to `CCC(NC(=O)CC(F)(F)F)c1ccccc1OCC(=O)N1CCCC1` (stereo not given), the Percent Effect is 0.767% in assay [1] and -16.8% in assay [2].

On to `COc1ccc(CC(=O)N2CCCC(n3cc(C)cn3)C2)cc1F` (stereo not given), for which the Percent Effect in assay [1] was -0.544%; in assay [2], 12.2%.

With `CC(O)CN1CCN(Cc2nnc(C3CC3)o2)CC1` (stereo not given), the Percent Effect is 0.971% in assay [1] and -17.9% in assay [2].

As for `O=C(c1cc(F)ccc1F)C1CCN(C(=O)c2cccnc2O)CC1`, the Percent Effect in assay [1] is -2.36%; in assay [2], 27.8%.

On to `O=C(Cc1ccccc1)N1CCC2(CC(=O)N(c3ccsc3)C2)C1` (stereo not given), for which the Percent Effect in assay [1] was -3.62%; in assay [2] it was -10.4%.

For the compound `CCO[C@@H]1CCN(C(=O)c2cscn2)[C@@H]1Cc1cnn(C)c1`, the values for the Percent Effect in assay [1] and in assay [2] were -2.13% and 1.75%, respectively.

On to `Cc1ccc(C(=O)N2CCC3(CC2)CC(c2ccccc2)C(=O)N3)cn1` (stereo not given), for which the results for the Percent Effect in assay [1] and in assay [2] were 7.75% and -10.4%, respectively.

Take `Cc1ccc2cc(C3(O)CCN(C(=O)CN4CCCC4)CC3)ccc2n1`: the Percent Effect in assay [1] was 1.48%; in assay [2], -47.1%.

With `Cc1cc(C)n(CC2CCCN2CCS(=O)(=O)c2ccccc2)n1` (stereo not given), the results for the Percent Effect in assay [1] and in assay [2] were -0.833% and -9.51%, respectively.

For `Cn1cccc1C(=O)N1CCCC2(CCN(CCN3CCCC3)C2=O)C1` (stereo not given), the Percent Effect in assay [1] is -3.77%; in assay [2], -30.4%.

In the case of `Cc1ccc(CN2CCCC3(CCN(S(=O)(=O)N(C)C)C3)C2)o1` (stereo not given), the Percent Effect in assay [1] amounted to 0.162%; in assay [2] it was 10.6%.

The values above are taken from ChEMBL document CHEMBL3988442, “University of Dundee, Small-Polar-MMV Screening Library” (2021).
